We go through 18 sequences from the supplement of paper PMC6555819.

For this test, the system named is RARb:RXRa (NR concentration 270 nM, RXRa partner concentration 90 nM). Description: PBM binding z-score (relative to random genomic background probes); higher = stronger binding; sequences stand for … in GC…GCGATTGACAGCGTAGAATGAAGG
The method, boiled down:
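Custom Agilent 4×180K protein-binding microarrays carried double-stranded probes, each with a 34-nt variable region. These regions held direct-repeat seeds, single-nucleotide variants, half-site ablations and random human genomic background sequences. Ligand-free nuclear receptor dimers were incubated on the arrays for 1 h, antibodies against each partner (one per run) detected binding, and scanned fluorescence was regression-normalized. Binding z-scores take the random background probes as reference.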
AATATTAGTTGAGACGAGGGCAACCGATAGGTTG had a PBM binding z-score of 1.26.
Consider GCATATAGGTAATACAAGGTGATAGTCCGATTGT, for which the PBM binding z-score was -0.103.
Then CCTACTGGTCCACGAAAGGTCATTGATTCAGTGA, with 3.95.
In the case of GCGAGTGGGGCATCAGCAGGTTACCATAACTTAA, the PBM binding z-score is 0.812.
AGAATGAGGTTGTTAAGATCAGGGAATTGCGGTC came in with a PBM binding z-score of 0.173.
Under TCCAGCAGGCCAGAGGGTCACTCAAGAGGTACGG stands 2.2.
The sequence GCTTGTAGATAAAGGTTAAGAAAGACTAAGCTAA returned a PBM binding z-score of 1.66.
Then CAGCCTAGGTCTGGGCCAGTATAGGAGGAACGTT, with -0.54; and CCTAGTTGGTCGAGGTCACACACGCTATAGGTAC, with 3.63.
ACTCGGAGCACAAAGGTCAGAGCTACGCCAGTGA came in with a PBM binding z-score of 4.29.
In turn, TCATATAGGTAAAAGGTGAAAGTCGGTGTGGTAA displayed a PBM binding z-score of 2.22.
Under CCTCGGAGGCCAGAAGGTCAGAGCTGTCCGCTTT stands 2.98; under TATACAGGGTCAAAGGCCCGAGTACGAATGTCGA, 4.33; under CGTCCAAGGTCAATGCTCGGTCAGTGAAAGCATT, 5.11.
The sequence TCTATTACTTGAAGGGCAACCGACGAGTCCGTTT came in with a PBM binding z-score of 1.59.
Under CCGAGTAGTTTATGGGGCATTCAGGCAACGGTGA stands 0.282; under TCGAGTAGATTAGTCGGGGCATTCAGCCAACATA, -0.416.
Consider CGTCCAAGATCAGCAGGTCAGTGAAAGCGACGTG, for which the PBM binding z-score came out at 1.97.
